From PubChem
D3 antag = blocks the human D3 dopamine receptor; P35462; AID 652054; D3R cells, DiscoveRx beta-arrestin luminescence, antagonist mode; active compounds read low; actives 2.5% (n = 360,000); max response, negative = inhibition, %; in the data active means max response below about -50%; inconclusive means no clear call, values can overlap the other calls
Target sequence (P35462 whole entry, looked up): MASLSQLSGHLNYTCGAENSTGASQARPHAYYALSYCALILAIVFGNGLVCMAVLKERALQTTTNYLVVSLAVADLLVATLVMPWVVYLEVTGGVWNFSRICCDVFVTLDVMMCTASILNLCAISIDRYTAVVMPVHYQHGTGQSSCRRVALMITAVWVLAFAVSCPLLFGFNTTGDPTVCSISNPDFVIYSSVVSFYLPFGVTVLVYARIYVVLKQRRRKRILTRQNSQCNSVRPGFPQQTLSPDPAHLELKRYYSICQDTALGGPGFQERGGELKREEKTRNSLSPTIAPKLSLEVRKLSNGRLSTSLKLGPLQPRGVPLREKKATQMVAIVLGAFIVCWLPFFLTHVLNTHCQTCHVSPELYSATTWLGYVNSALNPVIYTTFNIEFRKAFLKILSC
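Cells expressing the human receptor were seeded at 1500 cells/well, incubated overnight at 37 degrees C in 5% CO2, then exposed to library compounds with dopamine controls for 90 minutes at 37 degrees C before luminescent detection.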
DRD3 agonist = agonists of human D3 dopamine receptor; D3R DiscoveRx beta-arrestin cells, luminescence, 90 min; P35462; AID 652048; actives 0.58% (n = 410,000); max activation, %; in the data active means max activation above about 30%
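Agonist mode: compounds and dopamine controls were applied to plated cells for 90 min at 37 degrees C after an overnight attachment at 1500 cells/well. Luminescent read-out followed 30 - 60 minutes at room temperature with DiscoveRx detection reagent.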
MCF10A rereplic = inducers of DNA re-replication in MCF 10A breast cells | MCF 10A DNA re-replication, Hoechst nuclear intensity, 48 h | Potency, µM (highest dose often 46.1 µM), usual class: activators | actives 2.9% (n = 350,000); further: nearly all actives have a fitted effect of over 50% in size
KB-V1 cytotox = KB-V1 MDR subline cytotoxicity; Potency, µM (top dose mostly 46.1 µM), usual class: cytotoxic; KB-V1 MDR cells viability, CellTiter-Glo, 72 h; actives 3.4% (n = 400,000); further: nearly all actives have a fitted effect of over 60% in size
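In this primary screen, KB-V1 cells overexpressing P-gp are incubated with library compounds (lowest to highest concentration) for 72 h at 37 degrees C before a luminescent ATP viability read.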
SW480 rereplic = inducers of DNA re-replication in SW480 colon cancer cells. SW480 DNA re-replication, Hoechst DNA content imaging, 48 h. actives 1.8% (n = 340,000). Potency, µM (doses to about 46.1 µM), usual class: activators; further: nearly all actives have a fitted effect of over 55% in size
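DNA re-replication was detected as more nuclei of elevated Hoechst intensity after 48 hr exposure to compound (23 nL pinned per well of 250 cells).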
KB-3-1 tox = kills parental KB-3-1 adenocarcinoma cells. KB-3-1 viability, CellTiter-Glo ATP luminescence, 72 h. Potency, µM (highest dose often 46.1 µM), usual class: cytotoxic. AID 1347075. actives 1.4% (n = 400,000); further: nearly all actives have a fitted effect of over 60% in size
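Parental KB-3-1 viability, qHTS format: 72 h compound exposure, 37 °C; CellTiter-Glo; media-only wells and DMSO plates as controls; concentration-effect fits on corrected data.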
Large screens that a line does not name were inactive; ! = not confirmed by another sample. A selection: hits, their analogues and other compounds. The true share with any hit is near 8.9%. Unless noted, the call rests on the fitted dose curve; in most records, active means well fitted curve in the direction sought with a large enough effect; inconclusive means small, poorly fitted or top-dose-only effect, or another doubt; inactive means no such curve, though single readings can be large; an effect the other way counts as inactive or inconclusive.

Cc1ccc(NS(=O)(=O)c2ccc(NC(=O)c3ccccc3C(=O)O)cc2)c(C)c1	none
Cc1cccc(CN2CCC(CNC(=O)Cn3ncc4c([nH]c5ccc(C)cc54)c3=O)CC2)c1	none (no result: D3 antag, MCF10A rereplic, SW480 rereplic)
COC(=O)c1sccc1NC(=S)N1CCN(c2cc(C)ccc2C)CC1	MCF10A rereplic inconclusive, KB-V1 cytotox inconclusive, SW480 rereplic inconclusive, KB-3-1 tox inconclusive
C[C@@H]1CC=C[C@H]2[C@H]1C(=O)N(Cc1ccccc1)[C@H]2c1ccc2ccccc2c1	D3 antag inconclusive, MCF10A rereplic inconclusive
CCOC(=O)c1nnn(-c2nonc2-n2cccc2)c1CN1CCC(C)CC1	MCF10A rereplic 26µM, SW480 rereplic inconclusive
Cc1cc(C)c2c(=O)[nH]c(SCc3ccccc3C)nc2n1	D3 antag -66.2
Cc1ccc(Cc2c(C)nc3nc(SCC(=O)NC4CCC(C)CC4)nn3c2C)cc1 (configuration not stated)	none (no result: D3 antag, MCF10A rereplic, KB-V1 cytotox, SW480 rereplic, KB-3-1 tox)
O=[N+]([O-])c1cccc(CN2CCC(Cc3ccccc3)CC2)c1	none
CSC1=NC(C)(C)C=C(/C=C/c2ccc(Cl)cc2Cl)N1	MCF10A rereplic inconclusive, SW480 rereplic 14.6µM, KB-3-1 tox inconclusive
COC(=O)c1ccc(-c2ccc([C@H]3[C@H]4C=CC[C@@H](C)[C@@H]4C(=O)N3Cc3ccccc3)c(F)c2)cc1	MCF10A rereplic inconclusive, SW480 rereplic inconclusive
C[C@H](NC(=O)c1nc[nH]c1C(=O)N[C@@H](CCCCNC(=O)OC(C)(C)C)C(=O)OC(C)(C)C)c1ccccc1	KB-V1 cytotox 20.6µM, SW480 rereplic inconclusive, KB-3-1 tox inconclusive
O=C(NCc1ccc(F)cc1)c1ccc(S(=O)(=O)N2CCCC2)cc1	KB-V1 cytotox inconclusive (no result: MCF10A rereplic, SW480 rereplic)
Cc1sc(NC(=O)c2ccco2)c(C(c2ccncc2)N2CCOCC2)c1C (configuration not stated)	none
O=C(Nc1cccc2cccnc12)c1csc([C@@H]2O[C@H](CO)[C@H](O)[C@H](O)[C@H]2O)n1	D3 antag -116.9 (no result: MCF10A rereplic, SW480 rereplic)
Cc1ccc(C)c(Cn2c3ccccc3c3cnn(CC(=O)NC(C)CCc4ccccc4)c(=O)c32)c1 (configuration not stated)	none (no result: D3 antag, MCF10A rereplic, KB-V1 cytotox, SW480 rereplic, KB-3-1 tox)
O=C1CC(N2CCN(C/C=C/c3ccccc3)CC2)C(=O)N1Cc1ccc(N2CCCC2=O)cc1 (configuration not stated)	KB-V1 cytotox 10µM, KB-3-1 tox inconclusive
Cc1ccc(Sc2c(C)nn(C(=O)COc3ccccc3Br)c2C)cc1	none (no result: D3 antag, MCF10A rereplic, SW480 rereplic)
CCc1nc(SCC(=O)c2ccccc2)c2ccccc2n1	MCF10A rereplic inconclusive
Cc1nc2c(C)cccn2c1C(=O)c1ccccc1	KB-V1 cytotox 25.9µM, KB-3-1 tox inconclusive
Cc1ccc(NC(=S)NCc2cccn2C)cc1	DRD3 agonist 32.5, KB-V1 cytotox inconclusive, SW480 rereplic 20.6µM
COC(=O)C1=C(C(=O)OC)[C@@H]2N(C)c3ccccc3[C@@]23C[C@@H](CO)N(C(=O)c2cccs2)C3=N1	D3 antag -51
CCC(=O)N1N=C(c2ccccc2)CC1c1ccccc1 (configuration not stated)	none
COc1cccc(NC(=O)c2sc3nc(C)c(C(=O)Nc4ccc(C)cc4C)c(-c4ccco4)c3c2N)c1	none (no result: D3 antag, MCF10A rereplic, SW480 rereplic)
O=C1CCCC2=C1C(c1ccc(Br)cc1)c1c([nH]c(=S)[nH]c1=O)N2 (configuration not stated)	D3 antag -80
CCOC(=O)C1=C(C)NC2=C(C(=O)c3ccccc32)C1c1cccc2ccccc12 (configuration not stated)	KB-V1 cytotox inconclusive, SW480 rereplic inconclusive, KB-3-1 tox inconclusive
Cc1ccc(S(=O)(=O)N/N=C\c2ccc3c(c2)OCO3)cc1	none
Cc1cc(NS(=O)(=O)c2ccccc2)c(C)c(Cl)c1O	KB-V1 cytotox 21µM, KB-3-1 tox inconclusive
Cc1ccccc1Nc1c(-c2ccccn2)nc2ccccn12	D3 antag inconclusive, MCF10A rereplic inconclusive, KB-V1 cytotox inconclusive, KB-3-1 tox inconclusive
O=S1(=O)Nc2c(ccc3cccnc23)-c2ccccc21	D3 antag -137, KB-V1 cytotox inconclusive, KB-3-1 tox 18µM
Cc1cccc(NC(=O)C2CCCN(S(=O)(=O)c3ccc(Br)s3)C2)c1 (configuration not stated)	none (no result: D3 antag, MCF10A rereplic, SW480 rereplic)
O=c1c2ccccc2nc(/C=C/c2ccc(O)cc2)n1CCc1ccccc1	MCF10A rereplic 23µM, KB-V1 cytotox 15µM, SW480 rereplic inconclusive
CC(=O)CC1OC(=O)C(Br)=C1NCc1ccccc1 (configuration not stated)	MCF10A rereplic 2.6µM, SW480 rereplic inconclusive
CSC1=NC(C)(C)C=C(/C=C/c2c(Cl)cccc2Cl)N1	MCF10A rereplic inconclusive
Cc1cc(NC(=O)CN(C)CC(=O)Nc2ccc(F)c(F)c2F)no1	KB-V1 cytotox inconclusive
